Records with an inconclusive call do not appear. A call without a number means that no potency is given here. Calls of active or inactive are those of the source. Unless noted, the call rests on the fitted dose curve; in most records, active means well fitted curve in the direction sought with a large enough effect in the repeat runs; inconclusive means weak or mixed curves; inactive means no such curve, though single readings can be large; an effect the other way counts as inactive or inconclusive.
How the values were obtained:
[1] = qHTS assay to identify small molecule antagonists of the estrogen receptor alpha (ER-alpha) signaling pathway using the BG1 cell line in the presence of 0.1 nM 17-beta-estradiol - cell viability counter screen (AID 1259241); further: nearly all actives have a fitted effect of over 40% in size
How it was run: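 Measures cytotoxicity alongside the ER-alpha antagonist readout: VM7Luc4E2 cells, charcoal-stripped serum, 0.1 nM 17beta-estradiol final, 22 hr compound incubation at 37C, CellTiter-Fluor fluorescence.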

[2] = qHTS assay to identify small molecule antagonists of the androgen receptor (AR) signaling pathway using the MDA cell line in the presence of 0.5 nM R1881 - cell viability counter screen (AID 1259242); further: nearly all actives have a fitted effect of over 45% in size
How it was run: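 qHTS format. MDA-kb2 (MMTV-luc, AR/GR responsive) + cpd + 0.5 nM R1881 final, 16 hr 37C/0% CO2 → CellTiter-Fluor 30 min → fluorescence intensity.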

[3] = target: Estrogen receptor (Homo sapiens) (UniProt P03372); assay: qHTS assay to identify small molecule antagonists of the estrogen receptor alpha (ER-alpha) signaling pathway using the BG1 cell line in the presence of 0.1 nM 17-beta-estradiol (AID 1259244); further: nearly all actives have a fitted effect of over 50% in size
How it was run: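 Reporter is a stably transfected luciferase under four estrogen responsive elements in VM7Luc4E2 cells expressing native full-length ER-alpha; inhibition of 0.1 nM (final) 17beta-estradiol-driven signal over 22 h is read by luminescence.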

[4] = qHTS assay to identify small molecule HDAC inhibitors (AID 1259364); further: potency means the concentration at half of the fitted maximal effect;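 further: wild-type HCT-116 cells with endogenous class I/II HDAC activity; nearly all actives have a fitted effect of over 45% in size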
How it was run: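 Quantitative high-throughput format: overnight-seeded HCT-116 cells got compounds for 2 hr at 37C; HDAC-Glo I/II reagent added, 30 min RT, luminescence measured.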

[5] = qHTS assay to identify small molecule HDAC inhibitors - cell viability counter screen (AID 1259365); further: series mostly up to about 92 µM; nearly all actives have a fitted effect of over 50% in size
How it was run: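 Following a 2hr exposure of overnight-plated wild-type HCT-116 cells to DMSO-delivered compounds, CellTiter-Glo was added and luminescence recorded after 30min at room temperature.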

[6] = qHTS assay to identify small molecule agonists of the sonic hedgehog signaling (Shh) pathway - cell viability counter screen (AID 1259366); further: nearly all actives have a fitted effect of over 50% in size; further: potency means the concentration at half of the fitted maximal effect
How it was run: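 After a 4hr attachment at 37C, NIH/3T3 cells bearing an integrated Gli1-driven luciferase reporter were dosed with compounds. Treatment lasted 24hr, with the final hour including CellTiter-Fluor for a fluorescence viability measurement.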

[7] = qHTS assay to identify small molecule antagonists of the sonic hedgehog signaling (Shh) pathway - cell viability counter screen (AID 1259367); further: nearly all actives have a fitted effect of over 55% in size
How it was run: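 Fluorescence read-out (CellTiter-Fluor, 1 hr at 37C) taken after 23 hr compound treatment of 3T3 Gli1-Luc cells stimulated with conditioned medium. Cells were seeded at 2,000 per well and pre-incubated 4 hr.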

[8] = qHTS assay to identify small molecule agonists of the sonic hedgehog signaling (Shh) pathway (AID 1259368; calls by dose curve;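 further: NIH/3T3-derived 3T3Gli1-Luc cells carrying a stable Gli1-driven firefly luciferase reporter; series mostly up to about 92 µM; nearly all actives have a fitted effect of over 15% in size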)
How it was run: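 Quantitative high-throughput format using a Gli1-driven firefly luciferase reporter line derived from NIH/3T3 cells. After a 24 hr compound treatment at 37 C and 5% CO2, luminescence reported Gli1 response element activity.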

[9] = qHTS assay to identify small molecule phospholipidosis (PLD) inducers (AID 1259344; active means well fitted curve in the direction sought with a large enough effect; an effect the other way counts as inactive or inconclusive)
How it was run: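 Read-out is LipidTOX Red fluorescence (ex 595/em 615) imaged in HepG2 cells after 24 h compound exposure at 37 C, with Hoechst nuclear counterstain (ex 352/em 461) allowing per-cell normalisation.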

Sequence of Estrogen receptor (Homo sapiens) (P03372 whole entry, looked up): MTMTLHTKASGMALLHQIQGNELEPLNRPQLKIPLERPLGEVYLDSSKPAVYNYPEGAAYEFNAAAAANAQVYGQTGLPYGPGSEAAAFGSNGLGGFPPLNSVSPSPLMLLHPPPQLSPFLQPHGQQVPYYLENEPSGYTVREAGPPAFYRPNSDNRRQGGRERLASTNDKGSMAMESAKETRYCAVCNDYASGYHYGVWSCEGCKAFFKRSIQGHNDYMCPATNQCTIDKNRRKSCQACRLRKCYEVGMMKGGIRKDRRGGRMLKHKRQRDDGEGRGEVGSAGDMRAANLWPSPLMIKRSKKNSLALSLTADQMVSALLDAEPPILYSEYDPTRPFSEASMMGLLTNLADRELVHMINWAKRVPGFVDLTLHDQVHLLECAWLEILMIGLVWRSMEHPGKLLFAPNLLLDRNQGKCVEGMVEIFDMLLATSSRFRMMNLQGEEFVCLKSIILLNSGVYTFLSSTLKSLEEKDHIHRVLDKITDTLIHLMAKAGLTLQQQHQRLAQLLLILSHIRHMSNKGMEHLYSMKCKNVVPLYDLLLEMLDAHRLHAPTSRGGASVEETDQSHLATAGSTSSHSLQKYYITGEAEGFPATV

Structure (SMILES)	outcome [1]	Potency [2]	Potency [3]	Potency [4]	outcome [5]	Potency [6]	Potency [7]	outcome [8]	Potency [9]
O=P(O)(O)c1ccccc1	inactive	inactive	inactive	inactive	inactive	inactive	inactive		
C/C=C/CC#N	inactive	inactive	inactive	inactive	inactive	inactive	inactive	inactive	
C=CCCC#N	inactive	inactive	inactive	inactive	inactive	inactive	inactive		
CC(O)CCl (stereo not given)	inactive	inactive	inactive	inactive	inactive	inactive	inactive	inactive	
ClCOCCl	inactive	inactive	inactive	inactive	inactive	inactive	inactive	inactive	
O=P(O)(O)CN(CP(=O)(O)O)CP(=O)(O)O	inactive	inactive	inactive	inactive	inactive	inactive	inactive	inactive	
Cc1cc(OC(=O)N(C)C)nn1C(=O)N(C)C	inactive	inactive	inactive	inactive	inactive	inactive	inactive	inactive	
NCCOS(=O)(=O)O	inactive	inactive	inactive	inactive	inactive	inactive	inactive	inactive	
Clc1nc(Cl)nc(Nc2ccccc2Cl)n1	inactive	inactive	inactive	inactive	inactive	inactive	inactive	inactive	
CCNc1nc(NCC)nc(SC)n1	inactive	inactive	inactive	inactive	inactive	inactive	inactive	inactive	
OCC(Cl)CCl (stereo not given)	inactive	inactive	inactive	inactive	inactive	inactive	inactive	inactive	
CCCCCCCCSC(=O)Oc1cc(Cl)nnc1-c1ccccc1	inactive	inactive	inactive	inactive	inactive	inactive	inactive	inactive	
c1cncc([C@@H]2CCCCN2)c1	inactive	inactive	inactive	inactive	inactive	inactive	inactive	inactive	
CCOC(=O)C(Cl)Cc1cc(-n2nc(C)n(C(F)F)c2=O)c(F)cc1Cl (stereo not given)	inactive	inactive	inactive	inactive	inactive	inactive	inactive	inactive	
COc1cccc(C=O)c1	inactive	inactive	inactive	inactive	inactive	inactive	inactive	inactive	
CCOC(=O)Nc1cccc(OC(=O)Nc2ccccc2)c1	inactive	inactive	inactive	3.86 µM (active)	inactive	inactive	inactive	inactive	
CCC(C)C(C)(COC(N)=O)COC(N)=O (stereo not given)	inactive	inactive	inactive	inactive	inactive	inactive	inactive	inactive	
CCOP(=O)(CN(CCO)CCO)OCC	inactive	inactive	inactive	inactive	inactive	inactive	inactive	inactive	

Structure (SMILES)	outcome [1]	Potency [2]	Potency [3]	Potency [4]	outcome [5]	Potency [6]	Potency [7]	outcome [8]	Potency [9]
CCN(CCO)CCO	inactive	inactive	inactive	inactive	inactive	inactive	inactive	inactive	
CCCC[N+](=O)[O-]	inactive	inactive	inactive	inactive	inactive	inactive	inactive	inactive	
CCNP(=S)(OC)O/C(C)=C/C(=O)OC(C)C (stereo not given)	inactive	inactive	inactive		inactive	inactive		inactive	
N#CN=C1SCCN1Cc1ccc(Cl)nc1	inactive	inactive	inactive	inactive	inactive	inactive		inactive	
COC(=O)[C@@H](N)CCCN/C(N)=N/[N+](=O)[O-]	inactive	inactive		inactive	inactive	inactive	inactive	inactive	inactive
CCc1cc(OC)c(C[C@H](C)N)cc1OC	inactive	inactive		inactive	inactive				inactive
CC1=C2[C@H]3OC(=O)[C@@H](C)[C@@H]3CC[C@@]2(C)C=CC1=O	inactive	inactive		inactive	inactive	inactive	inactive	inactive	inactive
O=C(Cl)c1ccccc1	inactive	inactive	inactive	inactive	inactive	inactive		inactive	
C=CC=O	inactive	inactive		inactive	inactive	inactive			
COC1=CC(=O)O[C@@H](/C=C/c2ccccc2)C1	inactive	inactive		24.7 µM (active)	inactive	inactive	inactive		
NNCc1ccccc1	inactive	inactive	inactive	11.1 µM (active)	inactive	inactive	inactive	inactive	
Oc1ccc2c3c1O[C@H]1[C@@H](O)C=C[C@H]4[C@@H](C2)NCC[C@@]341	inactive	inactive		inactive	inactive	28.1 µM (active)		inactive	inactive
CC#Cc1cc(C)nc(Nc2ccccc2)n1	inactive	inactive	inactive		inactive	inactive	inactive		
Cc1cccc2sc3nncn3c12	inactive	inactive	inactive	inactive		inactive		inactive	
COP(=O)(OC)O/C(C)=C/C(=O)N(C)C	inactive	inactive	inactive	inactive		inactive	inactive	inactive	
NCC1(CC(=O)O)CCCCC1	inactive	inactive		inactive	inactive	inactive	inactive	inactive	inactive
O=C(O)c1c(Cl)ccc2cc(Cl)cnc12	inactive	inactive	inactive	inactive	inactive	inactive	inactive	inactive	

Reference: PubChem BioAssay (Tox21)
